Shown are actives, neighbours in structure and some others; about 8% of the full set was active somewhere.
MARV entry inh = qHTS for inhibitors of binding or entry into cells for Marburg Virus. AID 540276, 2011. Potency, µM (top dose mostly 37.8 µM), most hits filed as inhibitors. Marburg virus pseudotyped entry inhibition, cell reporter. 300,000 tested, 1.8% active; calls by dose curve; tested in HEK293 cells
FMDV antiviral = High Throughput Screening for Foot and Mouth Disease Virus Antivirals | FMDV antiviral cell-based qHTS | Potency, µM (top dose mostly 57.9 µM), actives largely listed as inhibitors | 410,000 tested, 1.2% active | AID 1159524, 2015; calls by dose curve; tested in HEK293T cells; further: read-out not given here; nearly all actives have a fitted effect of over 45% in size
HCMV inh = qHTS Assay for inhibitors of the human cytomegalovirus (HCMV). HFF cells, HCMV-luciferase reporter, 72 h; stronger effect = lower value. activity change, negative = inhibition, % at 57.5 µM. 410,000 tested, 4.5% active; in the data active means activity change below about -60%; inconclusive means no clear call, values can overlap the other calls; inactive means above about -39%
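Human foreskin fibroblasts infected with luciferase-reporter HCMV at MOI 1 PFU/cell, compounds at two doses. Luciferase measured 72 h post infection; normalized to buffer-only basal and Salinomycin (10uM) controls.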
SARS PLP yeast = qHTS of Yeast-based Assay for SARS-CoV PLP; S. cerevisiae expressing SARS-CoV PLpro, growth rescue; Potency, µM (titrated, usually from 32.9 µM), hits mostly activators; 330,000 tested, 0.19% active; AID 485353, 2010; calls by dose curve; further: nearly all actives have a fitted effect of over 55% in size
HCV inh = qHTS Assay for Inhibitors of Hepatitis C Virus (HCV); Huh7.5.1 HCVcc-Cre infection, luciferase reporter, 44 h; Potency, µM (top dose mostly 41.8 µM), usual class: inhibitors; 340,000 tested, 3.4% active; AID 651820, 2012; active means well fitted inhibition curve with a large enough effect; inconclusive means small, poorly fitted or top-dose-only effect, or another doubt; inactive means no such curve, though single readings can be large or run the other way
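Infectious HCVcc-Cre (~0.5 moi) was added to cells just after compound, with cells seeded 4 h earlier at 1,000 per well. Luciferase activity after 44 h culture reported infection; substrate was incubated 15 min at room temperature before reading.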
Lassa entry inh = qHTS for Inhibitors of binding or entry into cells for Lassa Virus. Lassa virus pseudotype entry inhibition, cell reporter. Potency, µM (titrated, usually from 37.9 µM), usual class: inhibitors. 300,000 tested, 1.2% active; calls by dose curve; tested in HEK293 cells; further: nearly all actives have a fitted effect of over 50% in size
Of the large screens only hits and unclear results are named; the others gave an inactive call; ! = not confirmed by another sample.

COc1cc2c(cc1NC(=O)CSc1ccc(Cl)cc1)oc1ccccc12	HCV inh 10µM
COC(=O)c1cn(NC(=O)C2CCC(C)CC2)c(=O)c2ccccc12 (centres undefined)	none
NS(=O)(=O)c1ccc(N2N=C(c3ccccc3)CC2c2cccc(F)c2)cc1 (centres undefined)	MARV entry inh inconclusive, HCV inh inconclusive, Lassa entry inh inconclusive
CCOC(=O)[C@]12Cc3ccccc3[C@H]1N(C(C)C)C(=O)c1cc(OC)ccc12	FMDV antiviral 28µM, HCMV inh -97 (no result: MARV entry inh, SARS PLP yeast, HCV inh, Lassa entry inh)
COc1ccc(C)cc1NC(=O)CN(c1cc(C(F)(F)F)ccc1Cl)S(C)(=O)=O	MARV entry inh inconclusive (no result: SARS PLP yeast, HCV inh)
CCc1cc(=O)oc2cc(C)c3c(C)coc3c12	MARV entry inh inconclusive, HCV inh 11µM
O=C(N1CCN(c2ccccn2)CC1)N1c2ccccc2Sc2ccccc21	MARV entry inh inconclusive, FMDV antiviral inconclusive, HCMV inh -66.5, HCV inh inconclusive, Lassa entry inh inconclusive
Cc1[nH]c2ccccc2c1CCNC(=O)c1ccc2nccnc2c1	Lassa entry inh inconclusive
Cc1ccc(N(CN2C(=O)[C@H]3CC=CC[C@@H]3C2=O)C(=O)c2ccco2)cc1Cl	none (no result: FMDV antiviral, HCMV inh, SARS PLP yeast, HCV inh, Lassa entry inh)
O=C(CSc1ncn[nH]1)Nc1ccccc1Sc1ccc(Cl)cc1	FMDV antiviral 16µM, HCMV inh inconclusive, HCV inh inconclusive, Lassa entry inh inconclusive
CC1CCN(c2nc3c(c(=O)[nH]c(=O)n3C)n2Cc2ccccc2)CC1	none (no result: MARV entry inh, Lassa entry inh)
Cc1ccccc1C(=O)n1nc(-c2cccnc2)nc1NCc1ccc(F)cc1	MARV entry inh inconclusive, FMDV antiviral inconclusive (no result: SARS PLP yeast, HCV inh)
COc1cc(C(=O)N2CCN(CC(O)COc3ccccc3)CC2)cc(OC)c1OC (centres undefined)	none (no result: SARS PLP yeast)
NCCCC(=O)N1c2ccccc2Sc2ccc(Cl)cc21	MARV entry inh inconclusive, HCV inh 5µM, Lassa entry inh 0.71µM
S=c1nc(-c2ccccc2)oc2c1CCCC2	Lassa entry inh inconclusive
C=CCN(CC=C)CC(O)CN(c1cc([N+](=O)[O-])ccc1OC)S(=O)(=O)c1ccccc1 (centres undefined)	MARV entry inh inconclusive, HCMV inh -107
CC(C)NCC(O)COc1cccc2ccccc12 (centres undefined)	MARV entry inh 0.794µM!
COc1cc(C2c3cc4c(cc3OC(NNC(N)=S)C2C)OCO4)cc(OC)c1OC (centres undefined)	MARV entry inh inconclusive, HCMV inh -81, Lassa entry inh inconclusive (no result: SARS PLP yeast)
O=S1(=O)C=C(Sc2nc3cc(Cl)ccc3o2)c2ccccc21	MARV entry inh 7.9µM, FMDV antiviral 28µM, HCV inh 7.9µM, Lassa entry inh inconclusive (no result: HCMV inh)
CCn1ccc2c(OCC(=O)Nc3ccccc3C(F)(F)F)cccc2c1=O	FMDV antiviral 31.6µM, Lassa entry inh inconclusive (no result: MARV entry inh, SARS PLP yeast, HCV inh)
COc1ccc(C2NC(=O)NC(C)=C2C(=O)Nc2cc(C)cc(C)c2)c(OC)c1 (centres undefined)	MARV entry inh inconclusive (no result: SARS PLP yeast, HCV inh)
CCN(Cc1ccccc1)C(=O)COC(=O)c1c(C)nsc1NC	FMDV antiviral inconclusive, HCMV inh -66, HCV inh 11µM (no result: MARV entry inh, Lassa entry inh)
O=C(C=Cc1ccccc1)c1ccccc1O	MARV entry inh inconclusive (no result: FMDV antiviral, HCMV inh, SARS PLP yeast, HCV inh)
CCOC(=O)C1(Cc2cccc(F)c2)CCN(Cc2cn(CC)nc2C)CC1	MARV entry inh inconclusive, HCV inh inconclusive
CCCc1c(-c2cccc(Cl)c2)ncn1Cc1ccccc1OC	FMDV antiviral inconclusive (no result: MARV entry inh, SARS PLP yeast, HCV inh, Lassa entry inh)
Cc1nc2cccc(C(=O)Oc3ccc([N+](=O)[O-])cc3)c2o1	Lassa entry inh inconclusive
CCN(CC)CCCC(C)Nc1nccc2c(Cl)cccc12 (centres undefined)	MARV entry inh inconclusive, HCV inh 10µM, Lassa entry inh inconclusive (no result: SARS PLP yeast)
CCOC(=O)COc1cccc2c(=O)n(CC(=O)NCc3ccccc3)ccc12	HCMV inh -70.1 (no result: MARV entry inh, Lassa entry inh)
Nc1nonc1-n1nnc(C(=O)N/N=C/c2cccc(Cl)c2Cl)c1CN1CCCC1	HCMV inh -61, HCV inh inconclusive

Screens as filed in PubChem.
